Screens (PubChem)
USP7 inh: inhibitors of human USP7 deubiquitinase. purified USP7, Ub-rhodamine cleavage fluorescence. inhibition, % at 20 µM. hit rate 0.3% among 47,000
UCHL1 block: inhibitors of human UCHL1 deubiquitinase; purified UCHL1, Ub-rhodamine cleavage fluorescence; inhibition, % at 20 µM; hit rate 0.2% among 47,000; AID 1645859, 2021
USP8 inh: inhibitors of human USP8 deubiquitinase; Ubiquitin carboxyl-terminal hydrolase 8 (Homo sapiens), P40818; purified USP8, Ub-rhodamine cleavage fluorescence, 30 min; inhibition, % at 20 µM; hit rate 4.2% among 47,000; AID 1645853, 2021
USP10 block: inhibitors of human USP10 deubiquitinase | purified USP10, Ub-rhodamine fluorescence, 60 min | hit rate 1.1% among 47,000 | inhibition, % at 20 µM
A number is an active result; - = inactive. Only some compounds are listed: those with a hit (about 4.6% of all), similar ones and a draw of the others. Rule as the data show it: active = inhibition above about 30%; inactive = the rest.

SMILES	USP7 inh	UCHL1 block	USP8 inh	USP10 block
Cc1ccc(-n2c(=O)[nH]c3c(C(N)=O)nc(-c4cccnc4)nc32)cc1	-	-	-	-
CCc1[nH]c(=O)cc2cc(OC)c(OC)cc12	-	48	91	79
Cc1ccc(NC(=O)c2cc(-c3ccccn3)nc3c(Cl)cccc23)nc1	-	-	63	-
COc1ccc(NC(=O)CNC(=O)c2ccc3nc(-n4cccc4)sc3c2)cc1	-	-	82.5	-
Cc1cc(Cl)ccc1OCC(=O)Nc1ncnc2sc3c(c12)CCCC3	-	-	-	-
Cc1nn(-c2ccc(Cl)cc2)c2[nH]c(=O)c(CNCc3ccc4c(c3)OCO4)cc12	-	-	81	-
O=C1COc2ccc(-c3cc4n(c3)CCc3cc5c(cc3-4)OCO5)cc2N1	-	-	43	-
O=c1c2[nH]c3ccccc3c2ncn1CCC1=CCCCC1	-	-	-	-
COc1cccc(/C=C2\C(=O)N(c3cccc(C)c3)C(=O)c3ccccc32)c1	-	-	66	-
O=C(NCc1ccco1)c1c2c(nc3ccccc13)-c1ccccc1CC2	-	-	55	-
CCCCCCCc1cc(OC(=O)c2c(CCCCCCC)cc(O)cc2O[C@@H]2O[C@H](CO)[C@@H](O)[C@H](O)[C@H]2O)cc(O)c1C(=O)O	101.0	88.2	99.3	100.8
O=C(O)c1ccccc1C(=O)Nc1ccc(SC(C(=O)Nc2cccc(Cl)c2Cl)c2ccccc2)cc1 (configuration not stated)	-	-	-	-
CCC(C(=O)Nc1c2c(nn1-c1ccc(C)cc1C)CS(=O)(=O)C2)c1ccccc1 (configuration not stated)	-	-	-	-
O=C(CSc1nc2ccccc2[nH]1)Nc1cccc2c1OCCO2	-	-	-	-
COc1ccc(-c2nc(SCC(=O)Oc3c(C)cccc3C)n3[nH]c(=O)cc3n2)cc1	-	-	83.4	45.7
COC(=O)c1ccccc1NC(=O)C1CCCN(c2nnc(-n3cccc3)s2)C1 (configuration not stated)	-	-	40	-
Cc1cccc(CC(=O)N2CCn3cnnc3C2)c1	-	-	-	-
CC(=O)c1ccccc1NC(=O)COc1ccc(-c2ccc(C#N)cc2)cc1	-	-	-	-
Cc1ccc(NC(=O)c2cnn3c2NC(C(=O)O)=CC3/C=C/c2ccccc2)cc1 (configuration not stated)	-	-	34	-
COc1ccc(-n2c(N(C)C)nc3cc(C(=O)NC4CC4)sc32)cc1	-	-	-	-
CC(C)n1nnc2cc(S(=O)(=O)N3CCCC(C(=O)N4CCOCC4)C3)ccc21 (configuration not stated)	-	-	-	-
Cc1cc(C)nc(C2CCN(C(=O)CCn3nnc4ccccc43)C2)n1 (configuration not stated)	-	-	-	-
CCCn1c(COC(=O)c2ccccc2C(=O)c2ccccc2)nc2cc(S(=O)(=O)N(C)C)ccc21	-	-	-	-
COC(=O)c1ccc2c(=O)n(CCCCCC(=O)NCCc3ccccc3Cl)c(=O)[nH]c2c1	-	-	42.6	52.7
COc1ccc(OC)c(NC(=O)Cn2c(=O)n(C3CCCCC3)c(=O)c3ccccc32)c1	-	-	-	43
SMILES	USP7 inh	UCHL1 block	USP8 inh	USP10 block
CCn1cc(S(=O)(=O)N2CC[C@H](c3ccccc3)[C@H]3NCCCC[C@H]32)cn1	-	-	-	-
O=C(NCc1ccccc1)Nc1cccc2ccccc12	-	-	95	-
Cn1nc(-c2ccccc2)c(COC(=O)c2ccc(F)cc2)c1Sc1cccc(C(F)(F)F)c1	-	-	-	-
Cc1cc(=O)oc2cc(NC(=O)c3ccc(-n4cnnn4)cc3)ccc12	-	-	36	-
COc1c(O)cc(CC(=O)O)c(C(C)=O)c1O	-	50	-	-
Cc1ccc(Cl)cc1NC(=O)Cn1c(=O)n(CCC(=O)NCc2ccco2)c(=O)c2ccccc21	-	-	63.8	56.4
Cc1nn(C)cc1S(=O)(=O)Nc1cnn(Cc2cccc3ccccc23)c1	-	-	86	-
COc1ccc(OC)c(NC(=O)CNC(=O)c2cc3c(OC)cccc3[nH]2)c1	-	-	30.2	-
CC1(C)CC2CC(C)(CN2Cc2c(O)ccc3ccccc23)C1 (configuration not stated)	-	-	87	-
COc1ccc(-c2cc(-c3nnc(COC(=O)CNS(=O)(=O)c4ccccc4)o3)c3ccccc3n2)cc1OC	-	-	-	-
COCCCn1c(C(=O)NCCc2ccccc2)cc2c(=O)n3ccccc3nc21	-	-	-	-
COc1ccc(N=c2oc3ccccc3cc2C(=O)NCC2CCCO2)c(OC)c1 (configuration not stated)	-	-	-	-
CC1=C(c2ccc(F)cc2)S(=O)(=O)NC1=NCC(=O)Nc1ccc(F)cc1F	-	-	-	-
Cc1cccc(-n2cnc(C(=O)NCc3ccc(F)cc3)c2)n1	-	-	34.0	-
COc1ccccc1C(=O)OCc1cc(=O)n2cc(C)sc2n1	-	-	-	-
Cc1ccc(C2C3=C(NCCN=C3c3ccccc3)C(=O)N2c2ccccc2)cc1 (configuration not stated)	-	-	-	-
COc1ccc(C2c3[nH]c4ccccc4c3C[C@@H]3C(=O)N(c4ccc5c(c4)OCCO5)C(=O)N23)cc1 (some centres not stated)	-	-	-	-
COc1ccc(Nc2nc3c(S(=O)(=O)c4ccc(C)cc4)nnn3c3ccsc23)c(OC)c1	-	-	-	38
NS(=O)(=O)c1ccc(NC(=O)Cn2cnc3cc([N+](=O)[O-])ccc3c2=O)cc1	-	-	55	-
O=C1Cc2cc(S(=O)(=O)N3CCC([C@@H]4NC(=O)N[C@H]5OCCC[C@H]54)CC3)ccc2N1	-	-	43	-
O=C(Nc1cnc(-c2cccc(Cl)c2)nc1)C1CCC1	-	-	30	-
COC(=O)c1ccccc1NC(=O)c1sccc1Oc1ccc(F)cc1[N+](=O)[O-]	-	-	-	-
COc1ccc2nc(SCC(=O)Nc3ccc(NC(C)=O)cc3)c(C)cc2c1	-	-	69	-
O=C(Nc1sc2c(c1-c1nc3ccccc3[nH]1)CCCC2)c1ccccc1[N+](=O)[O-]	-	-	32	-
O=C(Oc1ccc(F)cc1)c1cc(-c2ccc3c(c2)OCCO3)on1	-	-	55.1	-
CC(C)(C)C(=O)Nc1sc2c(c1-c1nc3ccccc3[nH]1)CCCC2	-	-	-	-
CN(C)CCCNC(=O)c1cc2cn(C3CCCC3)cc2s1	-	-	63	-
O=C(CCn1c(=O)c2ccccc2n(Cc2ccc([N+](=O)[O-])cc2)c1=O)NCc1ccco1	-	-	-	-
COc1ccc(CCC(=O)Nc2cccc3ccccc23)cc1OC	-	-	-	-
